# What was measured:
# [1] = molecular target: Sphingosine kinase 1 (Homo sapiens) (UniProt Q9NYA1); conditions: at 1 µM;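 note: mean SPHK1 inhibition value reported from the GSK PKIS kinase panel screen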
# [2] = molecular target: T1, Sphingosine kinase 2 (Homo sapiens) (UniProt Q9NRA0); conditions: at 0.1 µM
# T1 sequence (whole entry): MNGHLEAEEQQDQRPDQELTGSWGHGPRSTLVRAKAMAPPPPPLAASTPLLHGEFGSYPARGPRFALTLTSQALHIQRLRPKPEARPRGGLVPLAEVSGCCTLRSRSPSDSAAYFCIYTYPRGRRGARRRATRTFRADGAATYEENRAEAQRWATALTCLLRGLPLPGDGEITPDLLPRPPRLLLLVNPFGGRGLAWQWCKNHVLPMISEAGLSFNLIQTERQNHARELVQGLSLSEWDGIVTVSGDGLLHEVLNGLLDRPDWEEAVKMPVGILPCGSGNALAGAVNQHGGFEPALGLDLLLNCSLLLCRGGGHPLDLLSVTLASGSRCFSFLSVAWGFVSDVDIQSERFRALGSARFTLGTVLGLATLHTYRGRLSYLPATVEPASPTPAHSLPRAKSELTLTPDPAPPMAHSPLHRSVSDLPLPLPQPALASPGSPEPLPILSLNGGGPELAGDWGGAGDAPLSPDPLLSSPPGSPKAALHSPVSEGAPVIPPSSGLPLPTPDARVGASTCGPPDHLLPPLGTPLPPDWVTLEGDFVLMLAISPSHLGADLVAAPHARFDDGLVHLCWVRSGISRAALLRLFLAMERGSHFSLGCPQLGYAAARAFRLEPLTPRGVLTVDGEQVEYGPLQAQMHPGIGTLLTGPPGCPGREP
# [3] = molecular target: T1, Sphingosine kinase 2 (Homo sapiens); conditions: at 1 µM
# [4] = molecular target: Casein kinase II subunit alpha (Homo sapiens) (UniProt P68400); conditions: at 0.1 µM
# [5] = molecular target: Casein kinase II subunit alpha (Homo sapiens) (UniProt P68400); conditions: at 1 µM
# [6] = molecular target: T2, Inhibitor of nuclear factor kappa-B kinase subunit alpha (Homo sapiens) (UniProt O15111); conditions: at 0.1 µM
# T2 sequence (whole entry): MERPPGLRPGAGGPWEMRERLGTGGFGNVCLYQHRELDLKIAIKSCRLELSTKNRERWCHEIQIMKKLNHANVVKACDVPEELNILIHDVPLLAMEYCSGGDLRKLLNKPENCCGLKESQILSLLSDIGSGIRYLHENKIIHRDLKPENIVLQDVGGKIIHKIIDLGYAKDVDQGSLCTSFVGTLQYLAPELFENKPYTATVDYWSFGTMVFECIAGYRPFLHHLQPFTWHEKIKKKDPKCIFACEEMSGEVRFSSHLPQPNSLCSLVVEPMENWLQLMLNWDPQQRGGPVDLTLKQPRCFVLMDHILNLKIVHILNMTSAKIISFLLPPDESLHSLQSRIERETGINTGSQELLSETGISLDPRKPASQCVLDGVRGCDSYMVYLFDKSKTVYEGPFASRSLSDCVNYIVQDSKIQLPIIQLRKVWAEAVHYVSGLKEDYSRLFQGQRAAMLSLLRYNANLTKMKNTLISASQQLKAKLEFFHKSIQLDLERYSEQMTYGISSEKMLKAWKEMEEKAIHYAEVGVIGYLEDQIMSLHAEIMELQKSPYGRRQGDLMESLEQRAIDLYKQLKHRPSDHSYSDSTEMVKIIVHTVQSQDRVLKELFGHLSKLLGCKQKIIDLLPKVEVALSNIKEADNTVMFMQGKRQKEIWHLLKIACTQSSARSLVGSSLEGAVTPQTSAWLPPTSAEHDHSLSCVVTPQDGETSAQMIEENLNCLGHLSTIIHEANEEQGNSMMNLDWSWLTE
# [7] = molecular target: T2, Inhibitor of nuclear factor kappa-B kinase subunit alpha (Homo sapiens); conditions: at 1 µM
# [8] = molecular target: T3, Inhibitor of nuclear factor kappa-B kinase subunit beta (Homo sapiens) (UniProt O14920); conditions: at 0.1 µM
# T3 sequence (whole entry): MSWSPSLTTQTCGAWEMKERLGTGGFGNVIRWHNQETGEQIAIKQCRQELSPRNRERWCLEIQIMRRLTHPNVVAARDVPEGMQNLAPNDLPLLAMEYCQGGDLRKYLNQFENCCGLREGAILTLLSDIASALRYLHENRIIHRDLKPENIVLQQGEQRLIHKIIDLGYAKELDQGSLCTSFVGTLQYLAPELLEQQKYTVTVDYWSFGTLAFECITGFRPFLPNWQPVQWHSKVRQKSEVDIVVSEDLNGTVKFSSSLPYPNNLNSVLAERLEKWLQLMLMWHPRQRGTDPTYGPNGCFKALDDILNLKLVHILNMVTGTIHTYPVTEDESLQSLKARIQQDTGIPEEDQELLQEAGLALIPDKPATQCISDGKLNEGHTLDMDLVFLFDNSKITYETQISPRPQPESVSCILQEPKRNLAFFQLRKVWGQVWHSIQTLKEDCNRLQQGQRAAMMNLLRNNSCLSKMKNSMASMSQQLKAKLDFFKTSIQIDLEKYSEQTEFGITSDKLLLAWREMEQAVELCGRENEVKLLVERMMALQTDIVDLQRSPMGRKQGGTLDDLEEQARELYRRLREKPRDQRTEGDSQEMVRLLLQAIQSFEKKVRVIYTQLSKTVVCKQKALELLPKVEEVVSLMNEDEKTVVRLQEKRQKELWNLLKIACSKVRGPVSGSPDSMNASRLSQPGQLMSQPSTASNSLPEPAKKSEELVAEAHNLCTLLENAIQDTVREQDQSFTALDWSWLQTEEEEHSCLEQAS
# [9] = molecular target: T3, Inhibitor of nuclear factor kappa-B kinase subunit beta (Homo sapiens); conditions: at 1 µM
# [10] = molecular target: T4, Inhibitor of nuclear factor kappa-B kinase subunit epsilon (Homo sapiens) (UniProt Q14164); conditions: at 0.1 µM
# T4 sequence (whole entry): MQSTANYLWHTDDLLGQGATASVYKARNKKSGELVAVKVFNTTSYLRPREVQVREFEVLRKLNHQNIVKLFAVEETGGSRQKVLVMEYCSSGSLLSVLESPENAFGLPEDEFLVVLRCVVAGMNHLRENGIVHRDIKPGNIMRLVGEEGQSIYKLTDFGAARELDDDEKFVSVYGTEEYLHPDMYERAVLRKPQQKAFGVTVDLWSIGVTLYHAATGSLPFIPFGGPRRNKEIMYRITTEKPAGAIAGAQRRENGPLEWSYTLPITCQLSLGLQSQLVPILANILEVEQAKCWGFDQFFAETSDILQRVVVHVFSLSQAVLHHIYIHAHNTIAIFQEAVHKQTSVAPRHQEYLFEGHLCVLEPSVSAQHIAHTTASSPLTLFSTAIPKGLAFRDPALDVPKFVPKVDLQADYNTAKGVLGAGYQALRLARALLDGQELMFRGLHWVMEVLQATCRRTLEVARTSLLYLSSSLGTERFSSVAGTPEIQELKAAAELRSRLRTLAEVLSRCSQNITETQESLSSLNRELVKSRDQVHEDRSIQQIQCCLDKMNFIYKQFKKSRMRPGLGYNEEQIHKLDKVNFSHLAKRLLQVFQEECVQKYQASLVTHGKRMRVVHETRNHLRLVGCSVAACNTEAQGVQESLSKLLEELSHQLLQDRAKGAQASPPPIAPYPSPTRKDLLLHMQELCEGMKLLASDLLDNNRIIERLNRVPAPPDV
# [11] = molecular target: T4, Inhibitor of nuclear factor kappa-B kinase subunit epsilon (Homo sapiens); conditions: at 1 µM
# [12] = molecular target: T5, Serine/threonine-protein kinase Nek1 (Homo sapiens) (UniProt Q96PY6); conditions: at 0.1 µM
# T5 sequence (whole entry): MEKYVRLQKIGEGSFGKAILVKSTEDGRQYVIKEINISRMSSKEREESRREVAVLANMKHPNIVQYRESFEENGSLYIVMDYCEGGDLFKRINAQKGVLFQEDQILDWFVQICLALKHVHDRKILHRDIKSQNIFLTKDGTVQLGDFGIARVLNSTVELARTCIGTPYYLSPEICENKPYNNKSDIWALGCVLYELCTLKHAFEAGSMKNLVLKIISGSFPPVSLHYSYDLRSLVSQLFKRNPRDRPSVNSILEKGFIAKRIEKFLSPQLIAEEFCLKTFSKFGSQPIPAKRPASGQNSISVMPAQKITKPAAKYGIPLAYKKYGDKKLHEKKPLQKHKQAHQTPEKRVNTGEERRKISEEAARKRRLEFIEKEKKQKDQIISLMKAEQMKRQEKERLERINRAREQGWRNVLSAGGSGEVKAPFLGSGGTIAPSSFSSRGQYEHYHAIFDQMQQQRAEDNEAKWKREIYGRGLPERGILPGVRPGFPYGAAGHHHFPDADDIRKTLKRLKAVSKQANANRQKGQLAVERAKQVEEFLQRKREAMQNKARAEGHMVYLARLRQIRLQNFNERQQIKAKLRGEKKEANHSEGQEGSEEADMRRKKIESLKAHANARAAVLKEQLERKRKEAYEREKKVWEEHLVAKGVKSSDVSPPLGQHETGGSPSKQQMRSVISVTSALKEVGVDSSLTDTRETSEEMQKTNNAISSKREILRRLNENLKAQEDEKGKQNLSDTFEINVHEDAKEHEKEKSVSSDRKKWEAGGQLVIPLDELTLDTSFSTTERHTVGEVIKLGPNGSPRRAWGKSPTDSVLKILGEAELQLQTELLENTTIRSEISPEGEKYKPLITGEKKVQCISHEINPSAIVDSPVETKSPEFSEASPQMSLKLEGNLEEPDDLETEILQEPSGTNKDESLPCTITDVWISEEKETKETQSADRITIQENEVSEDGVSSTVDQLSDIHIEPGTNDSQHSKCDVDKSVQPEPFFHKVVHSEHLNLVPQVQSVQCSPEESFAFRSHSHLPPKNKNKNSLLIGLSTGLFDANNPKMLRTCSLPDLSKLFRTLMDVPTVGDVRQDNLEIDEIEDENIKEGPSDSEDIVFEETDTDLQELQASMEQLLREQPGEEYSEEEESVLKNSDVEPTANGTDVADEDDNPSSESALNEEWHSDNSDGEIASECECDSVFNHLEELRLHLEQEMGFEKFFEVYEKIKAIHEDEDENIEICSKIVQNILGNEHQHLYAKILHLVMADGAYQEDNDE
# [13] = molecular target: T5, Serine/threonine-protein kinase Nek1 (Homo sapiens); conditions: at 1 µM
# [14] = molecular target: T6, Serine/threonine-protein kinase Nek2 (Homo sapiens) (UniProt P51955); conditions: at 0.1 µM
# T6 sequence (whole entry): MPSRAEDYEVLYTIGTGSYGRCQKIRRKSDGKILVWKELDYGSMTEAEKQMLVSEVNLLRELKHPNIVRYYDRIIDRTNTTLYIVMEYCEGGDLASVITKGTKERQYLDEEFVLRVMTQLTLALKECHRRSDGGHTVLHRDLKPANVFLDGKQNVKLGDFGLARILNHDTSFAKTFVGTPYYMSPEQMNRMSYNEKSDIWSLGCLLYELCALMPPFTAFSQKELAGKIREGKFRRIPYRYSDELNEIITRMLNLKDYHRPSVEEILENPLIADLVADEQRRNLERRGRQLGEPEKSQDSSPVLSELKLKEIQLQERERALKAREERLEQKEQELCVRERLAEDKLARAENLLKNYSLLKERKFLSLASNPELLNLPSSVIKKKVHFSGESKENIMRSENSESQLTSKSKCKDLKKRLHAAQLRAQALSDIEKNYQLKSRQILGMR
# [15] = molecular target: T6, Serine/threonine-protein kinase Nek2 (Homo sapiens); conditions: at 1 µM
# [16] = molecular target: Serine/threonine-protein kinase Nek6 (Homo sapiens) (UniProt Q9HC98); conditions: at 0.1 µM
# [17] = molecular target: Serine/threonine-protein kinase Nek6 (Homo sapiens) (UniProt Q9HC98); conditions: at 1 µM
# [18] = molecular target: Serine/threonine-protein kinase Nek7 (Homo sapiens) (UniProt Q8TDX7); conditions: at 0.1 µM
# [19] = molecular target: Serine/threonine-protein kinase Nek7 (Homo sapiens) (UniProt Q8TDX7); conditions: at 1 µM
# [20] = molecular target: T7, Serine/threonine-protein kinase Nek9 (Homo sapiens) (UniProt Q8TD19); conditions: at 0.1 µM;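 note: reported value is the mean percent inhibition of NEK9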
# T7 sequence (whole entry): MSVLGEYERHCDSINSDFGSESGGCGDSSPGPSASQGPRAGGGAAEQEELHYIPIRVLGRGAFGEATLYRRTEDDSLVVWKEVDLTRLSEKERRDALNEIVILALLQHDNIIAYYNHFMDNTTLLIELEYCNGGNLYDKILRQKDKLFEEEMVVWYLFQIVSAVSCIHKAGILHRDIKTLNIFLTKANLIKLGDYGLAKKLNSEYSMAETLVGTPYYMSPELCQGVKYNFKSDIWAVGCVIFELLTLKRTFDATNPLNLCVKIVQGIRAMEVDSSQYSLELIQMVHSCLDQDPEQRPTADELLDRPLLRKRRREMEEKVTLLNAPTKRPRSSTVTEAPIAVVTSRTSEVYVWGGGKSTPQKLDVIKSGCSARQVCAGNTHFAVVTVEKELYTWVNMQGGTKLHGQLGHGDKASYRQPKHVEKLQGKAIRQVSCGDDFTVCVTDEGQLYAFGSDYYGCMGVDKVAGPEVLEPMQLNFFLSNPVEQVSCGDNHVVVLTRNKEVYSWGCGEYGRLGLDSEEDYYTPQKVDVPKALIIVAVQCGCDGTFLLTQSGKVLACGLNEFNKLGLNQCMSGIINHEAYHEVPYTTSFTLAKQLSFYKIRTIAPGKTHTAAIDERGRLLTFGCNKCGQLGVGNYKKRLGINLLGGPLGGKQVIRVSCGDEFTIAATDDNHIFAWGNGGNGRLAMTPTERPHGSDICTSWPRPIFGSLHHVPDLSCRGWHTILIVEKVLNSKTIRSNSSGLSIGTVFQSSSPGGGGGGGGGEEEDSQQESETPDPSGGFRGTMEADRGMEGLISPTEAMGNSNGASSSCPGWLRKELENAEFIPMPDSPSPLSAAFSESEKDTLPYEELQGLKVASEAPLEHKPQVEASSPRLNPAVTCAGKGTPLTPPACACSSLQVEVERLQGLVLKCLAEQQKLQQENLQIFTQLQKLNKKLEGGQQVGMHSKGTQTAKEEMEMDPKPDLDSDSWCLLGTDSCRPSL
# Casein kinase II subunit alpha (Homo sapiens), sequence (P68400 whole entry, looked up): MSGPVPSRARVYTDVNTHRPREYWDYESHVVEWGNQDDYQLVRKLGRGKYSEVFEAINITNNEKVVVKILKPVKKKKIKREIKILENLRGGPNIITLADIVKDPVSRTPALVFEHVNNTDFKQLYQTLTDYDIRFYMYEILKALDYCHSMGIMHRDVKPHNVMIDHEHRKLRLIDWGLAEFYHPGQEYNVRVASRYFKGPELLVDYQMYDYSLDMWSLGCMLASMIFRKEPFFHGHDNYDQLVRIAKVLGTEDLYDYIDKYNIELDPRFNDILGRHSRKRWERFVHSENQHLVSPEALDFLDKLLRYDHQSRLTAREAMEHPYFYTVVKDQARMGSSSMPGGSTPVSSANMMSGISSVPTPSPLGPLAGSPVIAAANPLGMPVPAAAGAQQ
# Serine/threonine-protein kinase Nek6 (Homo sapiens), sequence (Q9HC98 whole entry): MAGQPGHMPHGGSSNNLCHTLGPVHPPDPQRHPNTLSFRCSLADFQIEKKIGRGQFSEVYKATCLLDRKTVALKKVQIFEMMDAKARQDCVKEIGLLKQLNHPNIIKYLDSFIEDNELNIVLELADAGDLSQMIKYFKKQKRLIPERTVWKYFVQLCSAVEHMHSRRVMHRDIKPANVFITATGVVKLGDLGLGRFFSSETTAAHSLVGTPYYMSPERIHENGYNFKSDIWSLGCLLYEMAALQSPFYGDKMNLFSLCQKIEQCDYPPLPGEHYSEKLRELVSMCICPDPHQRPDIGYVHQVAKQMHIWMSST
# Serine/threonine-protein kinase Nek7 (Homo sapiens), sequence (Q8TDX7 whole entry, looked up): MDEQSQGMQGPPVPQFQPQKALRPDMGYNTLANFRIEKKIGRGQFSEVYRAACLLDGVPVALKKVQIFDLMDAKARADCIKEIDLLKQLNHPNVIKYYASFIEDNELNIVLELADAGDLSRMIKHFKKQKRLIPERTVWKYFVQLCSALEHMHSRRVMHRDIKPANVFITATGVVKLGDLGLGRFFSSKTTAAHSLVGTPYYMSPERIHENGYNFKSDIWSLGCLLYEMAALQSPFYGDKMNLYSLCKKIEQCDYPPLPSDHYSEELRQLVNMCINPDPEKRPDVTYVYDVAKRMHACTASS
# Sphingosine kinase 1 (Homo sapiens), sequence (Q9NYA1 whole entry): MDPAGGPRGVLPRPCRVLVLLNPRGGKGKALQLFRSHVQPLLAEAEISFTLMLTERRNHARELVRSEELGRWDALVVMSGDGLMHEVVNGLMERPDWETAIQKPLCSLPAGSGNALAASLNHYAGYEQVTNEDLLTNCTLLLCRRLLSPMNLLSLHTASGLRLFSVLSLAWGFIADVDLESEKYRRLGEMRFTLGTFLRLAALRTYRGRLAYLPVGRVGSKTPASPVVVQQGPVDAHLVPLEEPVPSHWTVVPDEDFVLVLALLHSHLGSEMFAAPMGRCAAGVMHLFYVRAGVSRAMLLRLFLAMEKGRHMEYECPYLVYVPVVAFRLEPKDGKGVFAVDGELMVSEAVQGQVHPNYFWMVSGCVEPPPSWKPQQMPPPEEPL
smiles,measurement,setting,value
COc1ccccc1-c1cc(/C=C2\C(=O)Nc3ncc(Br)cc32)cc(Br)c1O,inhibition,[1],-2.44%
same,inhibition,[2],2.31%
same,inhibition,[3],0.1%
same,inhibition,[4],1.59%
same,inhibition,[5],3.83%
same,inhibition,[6],0.19%
same,inhibition,[7],0.71%
same,inhibition,[8],5.58%
same,inhibition,[9],-0.48%
same,inhibition,[10],10.9%
same,inhibition,[11],12.5%
same,inhibition,[12],2.67%
same,inhibition,[13],0.39%
same,inhibition,[14],6.8%
same,inhibition,[15],6.16%
same,inhibition,[16],3.44%
same,inhibition,[17],0.04%
same,inhibition,[18],6.5%
same,inhibition,[19],3.62%
same,inhibition,[20],3.73%

# Reference: ChEMBL document CHEMBL1961873, “Compounds: GSK PKIS; Assays: Nanosyn kinase panel” (2012)
